WT yeast gro inh – growth inhibition of WT yeast, mitochondrial fusion screen; AID 1362; mitochondrial fusion phenotypic screen, WT strain; inhibition, % at 10 µM; actives 2.1% (n = 190,000); in the data active = inhibition above about 58%; tested in S. cerevisiae
SKKanGAS inh – blocks kanamycin growth of S. pyogenes SKKanGAS strain | BacTiter-Glo, 6 h | inhibition, % at 7.5 µM | actives 1.3% (n = 300,000) | AID 1662;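 active = mean replicate score, as percent of positive control median, at least 50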;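 also: strain carries kanamycin resistance gene driven by streptokinase promoter and grows in 40 µg/ml kanamycin; loss of luminescence reflects streptokinase promoter inhibition or plain growth inhibition; 0% = median of DMSO wells and 100% = positive control at its reference dose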
PHOSPHO1 block – blocks human PHOSPHO1 phosphatase activity; Q8TCT1; recombinant PHOSPHO1, absorbance phosphatase assay; inhibition, % at 13.3 µM; actives 1.1% (n = 290,000); in the data active = inhibition above about 60%
Rtt109 Vps75 – inhibitors of Candida albicans Rtt109/Vps75 histone acetyltransferase; actives 0.16% (n = 330,000); Q5AAJ8; AID 540336; purified Rtt109/Vps75, ThioGlo CoA-SH fluorescence, 4 h; inhibition, % at 34.9 µM;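 active = inhibition of at least 50% in every replicate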
Target sequence (Q5AAJ8 whole entry, looked up): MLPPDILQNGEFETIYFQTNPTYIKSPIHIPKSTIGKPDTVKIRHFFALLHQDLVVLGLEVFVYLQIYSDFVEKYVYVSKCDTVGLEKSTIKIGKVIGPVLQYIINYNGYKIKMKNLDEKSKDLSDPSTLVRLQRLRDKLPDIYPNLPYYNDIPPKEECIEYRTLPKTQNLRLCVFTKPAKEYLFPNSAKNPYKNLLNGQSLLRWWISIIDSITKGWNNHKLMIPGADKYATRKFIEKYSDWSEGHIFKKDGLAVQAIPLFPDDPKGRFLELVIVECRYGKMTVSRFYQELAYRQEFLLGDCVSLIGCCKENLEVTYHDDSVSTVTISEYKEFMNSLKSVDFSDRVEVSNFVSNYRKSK
TPT1 inhibitor – C. albicans TPT1 enzyme inhibition; actives 0.81% (n = 300,000); inhibition, % at 5 µM; AID 1962; recombinant caTPT1, FP RNA substrate dephosphorylation;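 active = inhibition above the mean of all tested compounds plus 3 SD, set per screening campaign, cut at about 24% in these data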;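 also: plate controls were DMSO alone for no effect and ferristatin control at 100 nM for full effect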
Platelet DG rel – platelet dense granule release activity. human platelet-rich plasma, SFLLRN dense granule ATP release, luminescence. inhibition, %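 (compounds screened at 7.5 µM in platelet-rich plasma)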. actives 0.22% (n = 300,000). AID 1663;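 active = mean replicate score, as percent of positive control, at or above 50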
caTPT1 confirm – TPT1 (C. albicans) inhibition, confirmation. actives 74% (n = 2,400). recombinant caTPT1, fluorescence polarization, RNase T1 coupled. inhibition, % at 5 µM. shares compounds with TPT1 inhibitor;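 active = inhibition above the primary screen limit, the mean inhibition of all tested compounds plus 3 SD, cut at about 25% in these data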
RNase T1 inh – blocks Aspergillus oryzae RNase T1, a TPT1 counter-screen; shares compounds with TPT1 inhibitor; RNase T1 cleavage, fluorescence polarization, 1536-well; inhibition, % at 5 µM; actives 83% (n = 2,400); AID 2153;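 active = inhibition above the solvent-only control well mean plus 3 SD, limit set per screening run, cut at about 23% in these data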;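 also: plate controls were DMSO wells with enzyme for no effect and wells without RNase T1 for full effect; inhibitors block cleavage so intact labeled substrate keeps polarization high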
Target sequence (P00651 whole entry, looked up): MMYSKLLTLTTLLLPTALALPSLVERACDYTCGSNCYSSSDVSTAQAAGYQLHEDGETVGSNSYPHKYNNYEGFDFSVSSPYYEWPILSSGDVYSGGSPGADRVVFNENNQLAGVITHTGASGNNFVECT
An asterisk follows results filed as active. Hits are enriched below; roughly 3.9% of the tested compounds scored in any of these assays.

Screening Cc1ccc(NC(=S)NCCSc2ccc(Cl)cc2)cc1 returned WT yeast gro inh 25.1, SKKanGAS inh 7.7, PHOSPHO1 block 1.8, Rtt109 Vps75 -3.0, TPT1 inhibitor 1.8 and Platelet DG rel 4.4.
For O=C(O)c1ccc(N=Cc2c(O)ccc3oc4c(c23)CCCC4)cc1 the results were SKKanGAS inh 15.4, PHOSPHO1 block -12.7, Rtt109 Vps75 -1.6, TPT1 inhibitor -2.4 and Platelet DG rel -2.6.
`Cc1ccc(N/C=C/C(=O)c2sc(-c3ccccc3)nc2C)cc1` gave WT yeast gro inh 9.1, SKKanGAS inh 8.1, PHOSPHO1 block 15.4, Rtt109 Vps75 -2.6, TPT1 inhibitor 38.8*, Platelet DG rel 0.8, caTPT1 confirm 37.8* and RNase T1 inh 46.8*.
COc1ccc(C)cc1Nc1nc(-c2c[nH]c3ccccc23)cs1 was read as WT yeast gro inh 28.3, SKKanGAS inh 19.1, PHOSPHO1 block -14.7, TPT1 inhibitor 31.4*, Platelet DG rel -0.1, caTPT1 confirm 26.3* and RNase T1 inh 35.8*.
CN(CCc1ccccn1)c1ccccc1 was read as Rtt109 Vps75 -1.3.
`O=C(/C=C/N1CCOCC1)c1cc2ccccc2o1` gave WT yeast gro inh 4.3, SKKanGAS inh 8.5, PHOSPHO1 block 5.7, Rtt109 Vps75 3.2, TPT1 inhibitor 25.5*, Platelet DG rel -6.5, caTPT1 confirm 2.7 and RNase T1 inh 8.9.
For CCOC(=O)c1c(NC(=S)Nc2ccc(OCC)cc2)sc2c1CCN(C)C2 the results were SKKanGAS inh 3.4, PHOSPHO1 block -115.6, Rtt109 Vps75 5.2, TPT1 inhibitor 48.1*, caTPT1 confirm 53.0* and RNase T1 inh 64.5*.
`O=S(=O)(Cc1cc(NCc2ccccc2)nc(-c2ccncc2)n1)c1ccccc1` gave WT yeast gro inh -4.4, SKKanGAS inh 5.6, PHOSPHO1 block 43.1, Rtt109 Vps75 -0.2, TPT1 inhibitor -4.0 and Platelet DG rel -3.8.
Screening Cc1[nH]c2ccccc2c1/C=N/Nc1ccc([N+](=O)[O-])cc1 returned WT yeast gro inh 52.2, SKKanGAS inh 20.2, PHOSPHO1 block -7.1, Rtt109 Vps75 -0.7, TPT1 inhibitor 94.6*, Platelet DG rel -2.6, caTPT1 confirm 100.0* and RNase T1 inh 101.9*.
Cc1ccccc1NC(=O)Cc1nnc(SCC(=O)c2ccc(Br)cc2)n1C was read as WT yeast gro inh 1.4, SKKanGAS inh -3.9, PHOSPHO1 block 29.3, Rtt109 Vps75 -9.1, TPT1 inhibitor 0.5 and Platelet DG rel -11.7.
Screening C=CCn1c(C)c(/C=C/c2cc[n+](C)cc2)c2ccccc21 returned SKKanGAS inh -4.0, PHOSPHO1 block -36.9, Rtt109 Vps75 -10.7, TPT1 inhibitor 118.8*, Platelet DG rel -10.5, caTPT1 confirm 127.2* and RNase T1 inh 122.0*.
O=C(c1ccc2ccccc2n1)N1CCN(S(=O)(=O)c2ccccc2)CC1 was read as Rtt109 Vps75 -1.1.
For CCOc1cc(/C=C2\SC(=O)N(c3ccc(O)cc3)C2=O)ccc1O the results were SKKanGAS inh 34.8, PHOSPHO1 block 37.1, Rtt109 Vps75 0.3, TPT1 inhibitor 69.9*, Platelet DG rel 4.5, caTPT1 confirm 73.8* and RNase T1 inh 77.0*.
`CCCCN1C(=O)/C(=C/C=C2\N(C)c3ccccc3C2(C)C)SC1=S` gave WT yeast gro inh 34.8, SKKanGAS inh 13.9, PHOSPHO1 block 37.5, TPT1 inhibitor 196.0*, Platelet DG rel 4.7, caTPT1 confirm 134.1* and RNase T1 inh 123.8*.
`COC(=O)c1cc(S(=O)(=O)NCC2CCN(CCc3cccs3)CC2)cn1C` gave SKKanGAS inh 7.7, PHOSPHO1 block 12.7, TPT1 inhibitor -2.0 and Platelet DG rel -2.7.
CSc1ccc(C2NC(=O)c3c(sc4c3CCN(C)C4)N2)cc1 (centres undefined) was read as WT yeast gro inh 15.8, SKKanGAS inh -4.0, PHOSPHO1 block 6.7, Rtt109 Vps75 -14.8, TPT1 inhibitor 104.8*, Platelet DG rel -0.1, caTPT1 confirm 96.6* and RNase T1 inh 101.2*.
For O=C(O)CC/C(=N\Nc1ccc([N+](=O)[O-])cc1)c1ccccc1 the results were SKKanGAS inh 7.7, PHOSPHO1 block 11.5, Rtt109 Vps75 -3.4, TPT1 inhibitor 33.9*, Platelet DG rel 1.4, caTPT1 confirm 45.7* and RNase T1 inh 58.6*.
Screening CCN(C(=O)Cn1c(Cl)nc2c1c(=O)n(C)c(=O)n2C)C1CCCCC1 returned Rtt109 Vps75 13.0.
`Cc1noc(NS(=O)(=O)c2ccc(NC(=O)c3cccc(S(=O)(=O)Nc4ccccc4F)c3)cc2)c1C` gave Rtt109 Vps75 9.5.
For Cc1ccc2nsnc2c1NS(=O)(=O)c1c(C)ccc2nsnc12 the results were SKKanGAS inh 2.5, PHOSPHO1 block 20.9, Rtt109 Vps75 -8.7, TPT1 inhibitor 2.4 and Platelet DG rel -6.6.
CCCCc1ccc(-c2nc(N)n[nH]2)cc1 was read as WT yeast gro inh 83.4, SKKanGAS inh 5.0, PHOSPHO1 block 12.9, Rtt109 Vps75 -12.4, TPT1 inhibitor -1.7 and Platelet DG rel 0.7.
Screening CCOC(=O)c1ccc(NCn2c(=O)oc3ccccc32)cc1 returned WT yeast gro inh 14.3, SKKanGAS inh -5.2, PHOSPHO1 block -38.1, Rtt109 Vps75 3.7, TPT1 inhibitor 30.6*, Platelet DG rel -2.7, caTPT1 confirm 44.4* and RNase T1 inh 57.5*.
`CCOC(=O)C(CCc1ccccn1)c1ccccc1` (centres undefined) gave Rtt109 Vps75 8.2.
COC(=O)c1sccc1NC(=O)c1ccc(OC)cc1 was read as WT yeast gro inh 13.5, SKKanGAS inh 3.2, PHOSPHO1 block 11.3, Rtt109 Vps75 -8.7, TPT1 inhibitor 62.7*, Platelet DG rel -1.4, caTPT1 confirm 3.8 and RNase T1 inh 4.9.
For O=C(COC(=O)c1cc(S(=O)(=O)N2CCOCC2)ccc1Cl)Nc1ccccc1Cl the results were Rtt109 Vps75 -0.7.
Screening CN1CCN(S(=O)(=O)c2cc([N+](=O)[O-])ccc2N/N=C/c2ccc(Cl)cc2)CC1 returned WT yeast gro inh 16.3, SKKanGAS inh 1.9, PHOSPHO1 block -32.0, Rtt109 Vps75 0.7, TPT1 inhibitor 1.3 and Platelet DG rel 0.4.
`COc1cccc(C2=CC(c3ccc(N(C)C)cc3)n3ncnc3N2)c1` (centres undefined) gave WT yeast gro inh 47.0, SKKanGAS inh 13.0, PHOSPHO1 block -8.3, TPT1 inhibitor 38.2*, Platelet DG rel 1.7, caTPT1 confirm 33.8* and RNase T1 inh 42.9*.
